CYP2C19 inhib = inhibitors of human CYP2C19; CYP2C19 Supersomes, luciferin-H EGE luminescence, 30 min; actives 21% (n = 96,000); inhibition, % at 5 µM;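 active = CYP2C19 inhibition above a set limit at 5 µM in the primary screen, cut at about 50% in these data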;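 also: plate controls were negative control wells for no effect and 2.5 mM tranylcypromine positive control for full effect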
CYP2C9 act = CYP2C9 (human) activation | activation factor at 5 µM | AID 1024 | P11712 | actives 1.4% (n = 96,000) | recombinant CYP2C9, luciferin-H conversion, luminescence; stronger effect = higher value; factor 1 = untreated enzyme, 0 = blocked;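 active = activation factor of 2 or more for CYP2C9 at a 5 µM dose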;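 also: 0 = sulfaphenazole-blocked wells and 1 = vehicle-only wells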
Target sequence (P11712 whole entry, looked up): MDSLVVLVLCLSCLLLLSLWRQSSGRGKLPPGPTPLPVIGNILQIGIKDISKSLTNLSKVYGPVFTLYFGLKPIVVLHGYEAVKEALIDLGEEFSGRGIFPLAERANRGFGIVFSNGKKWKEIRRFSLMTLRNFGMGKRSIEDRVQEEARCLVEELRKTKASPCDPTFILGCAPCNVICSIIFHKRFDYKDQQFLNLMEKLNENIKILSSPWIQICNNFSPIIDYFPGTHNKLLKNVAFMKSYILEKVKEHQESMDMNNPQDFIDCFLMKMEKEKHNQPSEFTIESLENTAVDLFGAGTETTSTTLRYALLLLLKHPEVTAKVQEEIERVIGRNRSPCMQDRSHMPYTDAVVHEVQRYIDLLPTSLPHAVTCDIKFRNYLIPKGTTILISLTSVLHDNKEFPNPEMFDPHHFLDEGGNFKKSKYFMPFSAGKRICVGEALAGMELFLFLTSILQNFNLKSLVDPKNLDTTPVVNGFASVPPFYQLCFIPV
CYP2C19 activ = increases human CYP2C19 enzyme activity | P33261 | recombinant CYP2C19, luciferin-H EGE luminescence; stronger effect = higher value; 0 = fully inhibited enzyme, 1 = untreated enzyme | AID 1025 | activation factor at 5 µM | 96,000 tested, under 10 active;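 active = activation factor of at least 2 at 5 µM in the primary screen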;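 also: 0 = wells with 2.5 mM tranylcypromine and 1 = vehicle-only wells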
CYP2C9 inhib = inhibitors of human CYP2C9; inhibition, % at 5 µM; CYP2C9 Supersomes, luciferin-H conversion, luminescence; P11712; AID 777; actives 20% (n = 96,000);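 active = blocking of liver enzyme CYP2C9 beyond about 50% at 5 µM, limit read from the data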
Cav3 T inh = blocks human Cav3.2 T-type calcium channel | Cav3.2-expressing cells, Fluo-4 calcium fluorescence FDSS; stronger effect = lower value | actives 4% (n = 100,000) | O95180 | B-score at 10 µM | AID 449739;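 active = single-dose well whose peak fluorescence ratio is a statistical outlier from its plate by either plate-standardised score or position-corrected B-score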
* marks the source's active call; other numbers are inactive results; · = no result given. This is a sample that favours compounds with a hit; in the whole collection about 27% have one here.

SMILES | CYP2C19 inhib | CYP2C9 act | CYP2C19 activ | CYP2C9 inhib | Cav3 T inh
CCCCCNC(=O)c1ccc2c(=O)[nH]c3c(C(=O)NCC4CCCO4)sc(=S)n3c2c1 (stereo not given) | 34.8 | 0.1 | 0.7 | 94.9* | -3.07
Cc1n[nH]c(C)c1S(=O)(=O)N(CC(=O)N1CCc2ccccc21)c1ccc(C(C)C)cc1 | 18.9 | 0.4 | 0.8 | 58.4* | 3.05*
COc1ccc(-c2noc(CSc3ccccc3)n2)cc1OC | 31.1 | 0.8 | 0.7 | 20.9 | -0.918
O=C(OCC(=O)N1CCCCCC1)c1cccs1 | 49.1 | 1 | 0.5 | -3.5 | -0.115
COC(=O)c1ccc(Cc2ccc(C(=O)OC)o2)o1 | 19.8 | 0.9 | 0.8 | 6.3 | 0.0268
Cc1ccc(-c2csc3nnc(SCC(=O)N4CCN(Cc5ccccc5)CC4)n23)cc1 | 56.8* | 0.3 | 0.4 | 68.5* | 0.0864
Cc1nn(-c2ccccc2)c2sc(C(=O)OCc3nnc(-c4ccccc4)o3)cc12 | 2.4 | 0.5 | 1 | 54.7* | -1.53
N#CCCN(Cc1cccnc1)C(=O)c1ccc(S(=O)(=O)N2CCOCC2)cc1 | 3.3 | 1 | 1 | 0.7 | 0.815
CCCn1cc(SCC(=O)Nc2ccc3c(c2)OCO3)c2ccccc21 | 74.3* | 0.2 | 0.3 | 76.7* | -4.55*
CC(NC(=O)C1CCCCC1)C(=O)NC1=NCCS1 (stereo not given) | 8.0 | 1 | 0.9 | -0.6 | 0.201
COc1ccnc(NCc2cccnc2)c1C#N | 13.4 | 0.9 | 0.9 | 5.4 | 0.658
CCOC(=O)C1Cn2c(nc3c(c2=O)C2(CCCC2)Cc2ccccc2-3)S1 (stereo not given) | 62.4* | 0.6 | 0.4 | 38.1 | -5.38*
N#CC1=C2SCC(O)(c3ccccc3)N2C(=O)CC1c1cccs1 (stereo not given) | 81.6* | 0 | 0.2 | 99.3* | -1.98
CCN(CC)CCNC(=O)CCc1n[nH]c(=O)c2ccccc12 | 3.6 | 1 | 1 | 4.8 | 0.475
CCOC(=O)c1c(-c2ccc(C)cc2)csc1NC(=S)NC(=O)c1ccccc1 | 6.0 | 0.1 | 0.9 | 93.1* | -0.718
O=C(CCC(=O)N(Cc1ccco1)C(C(=O)NC1CCCC1)c1ccncc1)Nc1cccnc1 (stereo not given) | 75.0* | 0.4 | 0.3 | 60.6* | 1.01
CCOC(=O)C1CCCN(c2cc(=O)n(-c3ccccc3Cl)c(=O)[nH]2)C1 (stereo not given) | -23.1 | 1.2 | 1.2 | -16.8 | 0.842
COc1ccccc1N1CCN(C(=O)CCc2ccc(S(=O)(=O)NCC(C)C)cc2)CC1 | 2.2 | 0.6 | 1 | 39.4 | 0.645
Nc1ccccc1C#Cc1ccccc1 | 52.6* | 0.8 | 0.5 | 17.5 | 0.962
COc1ccc2nc(NC(=O)C3CCCN(S(=O)(=O)c4cccc5nsnc45)C3)sc2c1 (stereo not given) | 78.0* | 0.1 | 0.2 | 85.6* | -4.33
O=C(COC(=O)c1ccco1)NC1CCCCC1 | 13.3 | 1 | 0.9 | 0.0 | -0.506
Cc1ccc([N+](=O)[O-])cc1N=C(c1cccc(Br)c1)N1CCOCC1 | 64.4* | 0.5 | 0.4 | 51.8* | -4.07*
CCOC(=O)CN1NC2(CCC(C)CC2)NC1=S (stereo not given) | 61.4* | 1 | 0.4 | -1.9 | 0.389
COc1ccc(OCCOC(=O)c2cccs2)cc1 | 84.5* | 0.3 | 0.2 | 72.9* | -2.09
COc1ccc(NS(=O)(=O)c2ccc(O)c(C(=O)OCC(=O)N3CC(C)OC(C)C3)c2)cc1 (stereo not given) | 70.8* | 0.2 | 0.3 | 81.5* | 0.729
SMILES | CYP2C19 inhib | CYP2C9 act | CYP2C19 activ | CYP2C9 inhib | Cav3 T inh
CCOc1ccc(N(CC)S(=O)(=O)c2ccc3c(c2)n(C)c(=O)c(=O)n3C)cc1 | -2.7 | 0.6 | 1 | 43.5 | 0.0418
CC(C)C(NC(=O)OCc1ccccc1)C(=O)NCC(=O)OC(C)(C)C (stereo not given) | 82.6* | 0.9 | 0.2 | 13.5 | 1.05
O=C(N/N=C/c1ccccc1)c1sccc1OCc1ccc(F)cc1 | 36.6 | 0.3 | 0.6 | 70.0* | -0.168
Cc1ccc(C(=O)Nc2ccccc2SCC2CSc3nc4ccccc4c(=O)n32)cc1 (stereo not given) | 34.9 | 0.7 | 0.7 | 33.3 | ·
Cc1cc(C(=O)N/N=C/c2cccc(OC(=O)c3ccco3)c2)n[nH]1 | -4.4 | 0.8 | 1 | 15.6 | 0.0986
Cc1ccc2nc(-c3ccccc3)cc(C(=O)NCCCn3ccnc3)c2c1 | 81.1* | 0 | 0.2 | 98.0* | 1.15
CCCC(=O)Nc1ccccc1NC(=O)c1cc(OC)c(OC)c(OC)c1 | 1.2 | 0.3 | 1 | 71.2* | 1.38
COC(=O)C(NC(C)=O)(Nc1ccccc1)C(=O)OC | 5.3 | 1 | 0.9 | -3.4 | 0.0349
CC1CCC(NC(=O)C2CCN(c3cnccn3)CC2)CC1 (stereo not given) | 53.0* | 1.1 | 0.5 | -11.1 | 0.00624
O=C1NC[C@@H](Cc2cccc3ccccc23)N(CC2(c3ccccc3)CC2)C1=O | · | · | · | · | -0.0142
CCc1nnc(NC(=O)CSc2ccc(-c3nc4ccccc4[nH]3)cn2)s1 | 22.8 | 0.5 | 0.8 | 50.7* | -2.2
COc1ccc(CNC(=O)CN(Cc2ccc(Cl)cc2)S(=O)(=O)c2ccccc2)cc1 | 42.1 | 0.7 | 0.6 | 34.4 | -0.938
CCc1nc2ccccc2n1Cc1ccccc1OC | 96.5* | 0.3 | 0 | 65.4* | -1.94
COc1cccc(CNCCSc2nnnn2C)c1 | 71.2* | 1.1 | 0.3 | -10.7 | 0.953
CCOC(=O)c1ccc(NC(=O)C(=O)NCC2CCCO2)cc1 (stereo not given) | 18.2 | 0.8 | 0.8 | 15.6 | 0.794
COc1ccc(-c2csc(N3CCN(C(=O)c4ccccc4)CC3)n2)cc1 | · | · | · | · | -2.56
CC(C)c1ccc(-c2nc(N3CCOCC3)[nH]c(=O)c2C#N)cc1 | 7.5 | 0.9 | 0.9 | 10.9 | -0.102
Cc1cc(C)c(S(=O)(=O)N2CCCCC2)c(C)c1N(C)S(=O)(=O)c1ccccc1 | 30.4 | 0.4 | 0.7 | 59.4* | -4.34*
CC1CCN(C(=O)/C(=C/c2ccccc2Cl)c2ccccc2)CC1 | 32.2 | 0.6 | 0.7 | 42.9 | -9.06*
CN1CCN(S(=O)(=O)c2ccc3c(c2)OCCO3)CC1 | 45.7 | 1.2 | 0.5 | -21.5 | -0.304
Cc1cc(S(=O)(=O)Nc2ccccc2C(=O)O)ccc1Cl | 37.0 | 0.3 | 0.6 | 73.6* | -2.07
O=C1c2ccccc2C(=O)N1CC(=O)N1c2ccccc2CCc2ccccc21 | 3.0 | 0.9 | 1 | 8.2 | 1.44
Cc1noc(C)c1C(=O)NCCCN1CCCC1=O | -12.8 | 1.2 | 1.1 | -16.0 | -0.691
CC1CC(C)CN(CC(=O)N2CCCc3c2c(=O)oc2ccc(OCc4ccccc4)cc32)C1 (stereo not given) | 74.9* | 0.2 | 0.3 | 84.8* | -0.479
Cc1ccc(S(=O)(=O)c2ccc(Cl)cc2)cc1S(=O)(=O)N1CCOCC1 | 79.3* | 0.3 | 0.2 | 68.9* | -3.58*
OCCOCCn1c(C(CO)Nc2nc(-c3ccc(F)cc3)cs2)nc2ccccc21 (stereo not given) | · | · | · | · | 0.0214
CS(=O)(=O)N(CC(=O)N1CCC(C(N)=O)CC1)c1ccc(Oc2ccccc2)cc1 | -9.5 | 1 | 1.1 | 2.9 | 0.0685
Cc1onc(-c2ccccc2Cl)c1C(=O)Nc1ccc(-n2nncc2-c2ccco2)cc1 | 99.4* | 0.1 | 0 | 92.8* | -4.67
Cc1ccc(C)c(C(=O)C(C)OC(=O)c2cccn2C)c1 (stereo not given) | 9.4 | 0.8 | 0.9 | 20.8 | ·
COc1ccc2[nH]c(=O)c(CN(C(C)=O)c3cccc(C)c3)cc2c1 | 24.2 | 0.6 | 0.8 | 39.9 | 0.188
